Laboratory results reported in PubChem BioAssay (NCATS).
Results filed as inconclusive are left out. A number with no mark means an inactive call. Active and inactive are the calls of the source. The call rests on the fitted dose curve; in most records, active means well fitted inhibition curve with a large enough effect; inconclusive means small, poorly fitted or top-dose-only effect; inactive means no such curve, though single readings can be large or run the other way.

What follows are compounds tested against Calcium and integrin-binding protein 1 (Homo sapiens) (UniProt Q99828) (assay: Confirmatory qHTS for Identification of Calcium Integrin Binding Protein 1 (CIB1) Competitor (AID 1508617; further: nearly all actives have a fitted effect of over 65% in size)). Conditions: CIB1 binding competition assay, biochemical qHTS; series mostly up to 114 µM; activity change, negative = inhibition: at the top concentration.
Chain of Calcium and integrin-binding protein 1 (Homo sapiens) (Q99828 whole entry, looked up): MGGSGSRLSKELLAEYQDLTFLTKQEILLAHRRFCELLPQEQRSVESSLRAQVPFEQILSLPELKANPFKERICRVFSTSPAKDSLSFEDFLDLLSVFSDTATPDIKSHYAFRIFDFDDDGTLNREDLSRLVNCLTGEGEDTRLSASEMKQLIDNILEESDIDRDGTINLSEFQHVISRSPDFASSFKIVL
Method in brief: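 Compounds at up to 114 uM final met 1 uM GST-tagged CIB1 for 15 min at room temperature (HEPES pH 7.4, 5 mM CaCl2). FITC-labelled alphaIIb peptide, 100 nM, added; polarization read after 15 min more.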
On the % scale 0 is the no-effect control and ±100 the full control effect; potency means the concentration at half of the fitted maximal effect.

SMILES	activity change, negative = inhibition [%]	Potency
NC(=O)c1cccc(-c2cnc3c(O)ccc(C(=O)O)c3c2)c1	-8.03	–
O=C1CCC2=C1C1(CCCC1)N=C(Nc1nc3ccccc3o1)N2	2.61	–
O=C(NC(c1ccco1)c1cc(Cl)c2cccnc2c1O)c1cccs1 (stereo not given)	17	–
C=CCNc1oc(-c2ccc(Cl)cc2)nc1C#N	–	44.7 µM (active)
CC1(C)N=C(Nc2nc3ccccc3o2)NC2=C1C(=O)CCC2	2.42	–
Cc1cc(NS(=O)(=O)c2ccc(NC(=O)Cc3ccc(F)c(Cl)c3)cc2)no1	-28.5	–
O=C(Cc1ccccc1)NC(c1ccco1)c1cc(Cl)c2cccnc2c1O (stereo not given)	30.8	–
CCOC(=O)c1[nH]c2c(c1C)C(=S)CC(c1ccco1)C2 (stereo not given)	–	39.8 µM (active)
CC(C)c1nc(Nc2nc3ccccc3o2)nc2c1CCCC2	-13.5	–
Cc1ccccc1NC(=O)CN1C(=O)N/C(=C\c2cn(-c3cccc(C(=O)O)c3)cn2)C1=O	-7.84	–
C/C(=C\c1ccc2c(c1)OCO2)C1Nc2cccc3cccc(c23)N1	-15.1	–
Cc1ccsc1C1N=C(Nc2nc3ccccc3o2)NC2=C1C(=O)CCC2 (stereo not given)	-15.2	–
CN(CC(=O)Nc1ccc(N2CCOCC2)cc1)Cc1c(O)ccc2ccccc12	1.92	–
CC1CCC2(C1)N=C(Nc1nc3ccccc3o1)NC1=C2C(=O)CCC1 (stereo not given)	-4.34	–
CCOc1ccc(CCNC(=O)c2ccc(N3N=C(C)CC3=O)cc2)cc1OCC	-9.7	–
Oc1cccc2cc(N3CCCC3)cnc12	-10.6	–
CN1CCN(c2ccc(-c3cc(O)c4ncccc4c3)cc2)CC1	4.19	–
O=C(NCCCN1CCNCC1)c1cccc(-c2cc(O)c3ncccc3c2)c1	-7.42	–
CN(C)c1cnc2c(O)cccc2c1	-2.86	–
COC(=O)c1ccc(O)c2ncc(-c3ccc(C(=O)NCCCN(C)C)cc3)cc12	-8.91	–

SMILES	activity change, negative = inhibition [%]	Potency
COc1ccccc1Nc1cc2ccccc2c(=O)[nH]1	–	39.8 µM (active)
NC(=O)c1ccc(O)c2ncccc12	10.5	–
CS(=O)(=O)c1ccc(C(=O)OCC(=O)N2CCC(Cc3ccccc3)CC2)cc1[N+](=O)[O-]	-17.9	–
COC(=O)c1ccc(O)c2ncc(-c3ccc(C(=O)N4CCNCC4)cc3)cc12	6.25	–
Cc1ccc(C(=O)NC(c2ccco2)c2cc(Cl)c3cccnc3c2O)cc1 (stereo not given)	24.8	–
COc1ccc2c(=O)n3nc(Nc4cccc(N5CCN(C)CC5)c4)sc3nc2c1	-15.4	–
Cc1cnc(-c2ccccc2C(C)C)nc1NCc1ccc(-c2ccc(F)nc2)cc1	–	112 µM (active)
O=C(Cc1ccc(Cl)c(Cl)c1)Nc1ccc([S+](=O)([O-])Nc2nnc(-c3ccccn3)s2)cc1	–	35.5 µM (active)
O=C(NNC(=O)c1nc2ccccc2[nH]1)OCc1ccccc1	-15.9	–
CCOc1ccc(CCNC(C)=O)cc1OCC	11.5	–
NC(=O)C1CCN(c2nc(-c3ccccc3N)cs2)CC1	-1.7	–
Cc1ccc(OCCn2c(CCNC(=O)c3ccsc3)nc3ccccc32)cc1	41.9	–
O=C1CCCC2=C1C(c1cccnc1Br)N=C(Nc1nc3ccccc3o1)N2 (stereo not given)	7.16	–
O=[S+]([O-])(Nc1nccs1)c1ccc(NCc2cc(Cl)cc(Br)c2O)cc1	-19.8	–
Oc1cccc2cc(C3CC3)cnc12	3.33	–
CC(OC(=O)c1ccc(S(C)(=O)=O)c([N+](=O)[O-])c1)C(=O)NC1C2CC3CC(C2)CC1C3 (stereo not given)	-24.3	–
O=C(O)c1ccc(O)c2ncc(N3CCC(N4CCOCC4)C3)cc12 (stereo not given)	15.3	–
O=C(c1ccc(-c2cc(O)c3ncccc3c2)cc1)N1CCNCC1	-5.78	–
Fc1ccc(NC(=S)Nc2nnc(-c3ccncc3)s2)cc1C(F)(F)F	-13	–
O=C1CCCC2=C1C(c1ccn[nH]1)N=C(Nc1nc3ccccc3o1)N2 (stereo not given)	-12.4	–
